# Where a name gives a salt, the structure may show the parent alone. ± gives the standard deviation of the averaged measurements.
# System: A549
# Assay: relative viability (normalised to negative control = 1, bortezomib = 0) (fraction); higher = less cytotoxic
# Conditions: inflammatory serum-free RHB-A with cytokines + LPS, 5 d + 24 h CellTiter-Blue
# [1] = compound 30 nM, GSK126 pretreatment: 5 uM GSK126
# [2] = compound 30 nM, GSK126 pretreatment: none (vehicle)
# [3] = compound 300 nM, GSK126 pretreatment: 5 uM GSK126
# [4] = compound 300 nM, GSK126 pretreatment: none (vehicle)
SMILES,relative viability [1],relative viability [2],relative viability [3],relative viability [4]
COC(=O)Nc1ccc(-c2nc(N3CCOCC3)c3cnn(C4CCN(C(=O)OC)CC4)c3n2)cc1,0.691 ± 0.035,0.715 ± 0.019,0.489 ± 0.036,0.588 ± 0.04
CCCCC(=O)OCC(=O)[C@]1(O)Cc2c(O)c3c(c(O)c2[C@@H](O[C@H]2C[C@H](NC(=O)C(F)(F)F)[C@H](O)[C@H](C)O2)C1)C(=O)c1c(OC)cccc1C3=O [Valrubicin],0.989 ± 0.055,1.01 ± 0.042,0.899 ± 0.027,0.879 ± 0.041
Cc1cccc(-c2[nH]c(C(C)(C)C)nc2-c2ccc3nccnc3c2)n1,0.848 ± 0.048,0.828 ± 0.086,0.799 ± 0.036,0.887 ± 0.067
NCC(=O)CCC(=O)O [Aminolevulinic acid hydrochloride; Aminolevulinic acid],1.08 ± 0.17,0.985 ± 0.1,1.05 ± 0.12,0.981 ± 0.053
Cn1c(=O)n(-c2ccc(C(C)(C)C#N)cc2)c2c3cc(-c4cnc5ccccc5c4)ccc3ncc21,0.581 ± 0.063,0.624 ± 0.034,0.209 ± 0.0083,0.21 ± 0.0091
CC(C)(C)c1cc(NC(=O)Nc2ccc(-c3cn4c(n3)sc3cc(OCCN5CCOCC5)ccc34)cc2)no1,0.952 ± 0.016,0.898 ± 0.068,1.05 ± 0.087,1 ± 0.031
O=C(Nc1ccc(OC(F)(F)F)cc1)c1sccc1NCc1ccnc2ccccc12,1.07 ± 0.025,1.05 ± 0.035,1.15 ± 0.16,1.2 ± 0.036
CCN(CCO)CCCOc1ccc2c(Nc3cc(CC(=O)Nc4cccc(F)c4)[nH]n3)ncnc2c1 [AZD1152-HQPA(Barasertib)],0.73 ± 0.079,0.714 ± 0.031,0.813 ± 0.13,0.696 ± 0.037
CN(C)c1ccc(-c2nc3ncc(Cl)c(N4CCN(CC(=O)Nc5nccs5)CC4)c3[nH]2)cc1,0.997 ± 0.11,0.983 ± 0.091,1.1 ± 0.097,1.07 ± 0.066
NC(=O)c1ccc(-c2nc(-c3ccccn3)c(-c3ccc4c(c3)OCO4)[nH]2)cc1,0.825 ± 0.08,0.814 ± 0.1,0.817 ± 0.073,0.882 ± 0.1
CCS(=O)(=O)Nc1ccc2[nH]c(O)c(C(=Nc3ccc(CN4CCCCC4)cc3)c3ccccc3)c2c1 [Hesperadin],0.652 ± 0.13,0.598 ± 0.063,0.336 ± 0.019,0.331 ± 0.022
OC[C@H]1O[C@@H](n2cnc3c2N=CNC[C@H]3O)C[C@@H]1O [Pentostatin],0.908 ± 0.068,0.918 ± 0.062,0.931 ± 0.076,0.914 ± 0.056
O=C1C(c2c(O)[nH]c3ccccc23)=Nc2ccccc21 [Indirubin; INDIRUBIN],0.788 ± 0.038,0.796 ± 0.041,0.762 ± 0.078,0.807 ± 0.045
CC(C)(C#N)c1cc(Cn2cncn2)cc(C(C)(C)C#N)c1 [Anastrozole; Arimidex],0.743 ± 0.051,0.792 ± 0.039,0.804 ± 0.086,0.896 ± 0.04
CC(=O)c1c(C)c2cnc(Nc3ccc(N4CCNCC4)cn3)nc2n(C2CCCC2)c1=O,0.89 ± 0.074,0.913 ± 0.063,0.903 ± 0.087,0.931 ± 0.064
CS(=O)(=O)OCCCCOS(C)(=O)=O [Busulfan],0.889 ± 0.017,0.865 ± 0.038,0.916 ± 0.067,0.893 ± 0.024
CCCCCOC(=O)Nc1nc(=O)n([C@@H]2O[C@H](C)[C@@H](O)[C@H]2O)cc1F [Capecitabine],0.858 ± 0.12,0.867 ± 0.12,0.892 ± 0.14,0.965 ± 0.12
CN(C)C1CCN(C(=O)c2ccc(NC(=O)Nc3ccc(-c4nc(N5CCOCC5)nc(N5CCOCC5)n4)cc3)cc2)CC1,0.329 ± 0.01,0.428 ± 0.011,0.0588 ± 0.0043,0.088 ± 0.0042
CC(=O)O[C@@]12CO[C@@H]1C[C@H](O)[C@@]1(C)C(=O)[C@H](O)C3=C(C)[C@@H](OC(=O)[C@H](O)[C@@H](NC(=O)OC(C)(C)C)c4ccccc4)C[C@@](O)([C@@H](OC(=O)c4ccccc4)[C@H]21)C3(C)C [Docetaxel],0.491 ± 0.058,0.349 ± 0.015,0.583 ± 0.053,0.429 ± 0.011
COc1ccc(S(=O)(=O)N(C(C)=O)c2ccccc2/C=C/c2cc[n+]([O-])cc2)cc1,0.924 ± 0.032,0.914 ± 0.033,0.663 ± 0.032,0.623 ± 0.056
CNC(=O)c1cc(Oc2ccc(NC(=O)Nc3ccc(Cl)c(C(F)(F)F)c3)cc2)ccn1 [Sorafenib tosylate; Sorafenib; Sorafenib Tosylate],1.12 ± 0.089,1.04 ± 0.039,1.12 ± 0.18,1.1 ± 0.1
O=C(NOC[C@H](O)CO)c1ccc(F)c(F)c1Nc1ccc(I)cc1F,0.213 ± 0.035,0.291 ± 0.011,0.108 ± 0.017,0.112 ± 0.0091
CN1CC[C@H](c2c(O)cc(O)c3c(=O)cc(-c4ccccc4Cl)oc23)[C@H](O)C1 [Flavopiridol hydrochloride],0.774 ± 0.011,0.785 ± 0.025,0.00358 ± 0.0037,0.00865 ± 0.0022
CC[C@@H]1C(=O)N(C)c2cnc(Nc3ccc(C(=O)NC4CCN(C)CC4)cc3OC)nc2N1C1CCCC1,0.451 ± 0.03,0.362 ± 0.021,0.212 ± 0.04,0.215 ± 0.02
COc1cc2ncnc(Nc3ccc(F)c(Cl)c3)c2cc1OCCCN1CCOCC1 [Gefitinib(Iressa); Gefitinib],0.922 ± 0.11,0.873 ± 0.084,0.488 ± 0.11,0.472 ± 0.045
Oc1cccc(-c2nc(N3CCOCC3)c3oc4ncccc4c3n2)c1,0.743 ± 0.082,0.805 ± 0.11,0.113 ± 0.011,0.127 ± 0.025
CO[C@@H](C(=O)N1Cc2[nH]nc(NC(=O)c3ccc(N4CCN(C)CC4)cc3)c2C1)c1ccccc1,0.626 ± 0.07,0.622 ± 0.05,0.488 ± 0.032,0.504 ± 0.058
COc1cc2ncnc(Nc3cccc(Br)c3)c2cc1OC,0.996 ± 0.044,0.976 ± 0.048,0.537 ± 0.17,0.701 ± 0.086
